Screens (PubChem)
D1 agonist – agonists of human D1 dopamine receptor; 1% of 360,000 active; activation, % at 2 µM; HEK293 T-REx D1 cells, calcium flux, agonist mode; in the data active = activation above about 30%; note: 0% is about no effect
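Tetracycline-induced HEK293 TREx D1 cells, force-coupled to calcium signalling, were dye-loaded with a no-wash calcium kit. Compound was pin-added after a 10 s baseline. Fluorescence was read kinetically at 1 cycle/s for 180 s, with calcium rises flagged as agonism.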
DRD3 antagonist – antagonists of human D3 dopamine receptor; D3R cells, DiscoveRx beta-arrestin luminescence, antagonist mode; active compounds read low; P35462; max response, negative = inhibition, %; 2.5% of 360,000 active; in the data active = max response below about -50%; inconclusive = no clear call, values can overlap the other calls; note: % is set by controls: 0 for no effect and ±100 for the full control effect
Target sequence (P35462 whole entry, looked up): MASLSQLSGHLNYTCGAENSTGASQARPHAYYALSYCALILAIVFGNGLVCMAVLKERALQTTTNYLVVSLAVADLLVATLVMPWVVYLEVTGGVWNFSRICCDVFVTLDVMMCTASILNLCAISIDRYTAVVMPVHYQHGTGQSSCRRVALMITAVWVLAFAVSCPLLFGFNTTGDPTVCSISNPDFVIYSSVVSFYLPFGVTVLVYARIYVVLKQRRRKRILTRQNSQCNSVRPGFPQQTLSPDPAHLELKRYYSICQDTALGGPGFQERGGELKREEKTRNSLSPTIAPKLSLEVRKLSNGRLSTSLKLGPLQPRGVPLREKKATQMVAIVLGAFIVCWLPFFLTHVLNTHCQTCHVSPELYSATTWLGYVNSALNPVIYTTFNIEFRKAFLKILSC
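Cells expressing the human receptor were seeded at 1500 cells/well, incubated overnight at 37 degrees C in 5% CO2, then exposed to library compounds with dopamine controls for 90 minutes at 37 degrees C before luminescent detection.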
D3 ag – activates the human D3 dopamine receptor. max activation, %. 0.58% of 410,000 active. AID 652048. D3R DiscoveRx beta-arrestin cells, luminescence, 90 min. P35462; in the data active = max activation above about 30%; note: 0% is about no effect
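Agonist mode: compounds and dopamine controls were applied to plated cells for 90 min at 37 degrees C after an overnight attachment at 1500 cells/well. Luminescent read-out followed 30 - 60 minutes at room temperature with DiscoveRx detection reagent.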
D1 antag – blocks dopamine activation of the human D1 receptor; P21728; HEK293 TREx D1 cells, calcium flux, dopamine EC80; active compounds read low; activity change, negative = inhibition, % at 10 µM; 3.2% of 360,000 active; AID 504652; in the data active = activity change below about -30%; note: % is set by controls: 0 for no effect and ±100 for the full control effect
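Kinetic fluorescence of a calcium dye serves as the read-out. D1-expressing Hek293 Trex cells, induced overnight at 30 C, are exposed to compound for 180 s before an EC80 dopamine addition, then read 180 s further.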
D1 potentiator – enhances dopamine response at the human D1 receptor; P21728; HEK293 TREx D1 cells, calcium flux, dopamine EC20 potentiation; potentiation, % at 10 µM; 0.036% of 360,000 active; AID 504651; in the data active = potentiation above about 30%; note: 0% is about no effect
Active calls of the source: *; ? = inconclusive; · = no result given. Most compounds without a hit are left out; they make up all but 6% or so of the library.

SMILES	D1 agonist	DRD3 antagonist	D3 ag	D1 antag	D1 potentiator
Cc1ccccc1CN1C(=O)C(C)N=C(c2ccccc2)c2ccccc21 (stereo not drawn)	2	·	12	-8	-5
CC(C(=O)c1ccc2ccccc2c1)N1CCCCC1 (stereo not drawn)	1	-19	-13	-2	-2
COC(=O)C1=C(c2ccccc2OCc2ccccc2)C[C@@H]2CC[C@H]1N2C(=O)NCc1ccccc1	1	-13	-12	·	0
OCCN1C2CCC1CC(O)(c1ccc(F)cc1)C2 (stereo not drawn)	6	-68*	-22	4	-11
O=c1[nH]c(=O)n(-c2cccc3ccccc23)c(O)c1C=NCc1ccc2c(c1)OCO2	6	-63*	-1	-8	-3
COc1ccc(CNCCc2c(C)[nH]c3ccc(OC(F)(F)F)cc23)c(OC)c1	99*	-11	-11	-55*	-2
Nc1c(C(=O)NCCCc2ccccc2)c2nc3ccccc3nc2n1Cc1cccs1	3	23	35*	51	7
CC(NCc1ccc(Cl)c(Cl)c1)C(O)c1ccccc1 (stereo not drawn)	11	-65*	-37	-1	-8
Fc1ccc(CCNCc2ccc(Cl)c(Cl)c2)cc1	10	-72*	-32	-15	-2
CCOP(=O)(OCC)O/C(=C/Cl)c1ccc(Cl)cc1Cl	·	·	2	·	·
NC1(c2ccccc2)CCCCC1	·	·	1	·	·
CCCCn1nnnc1C(c1cccs1)N1CCC2(CC1)C(=O)NCN2c1ccccc1 (stereo not drawn)	·	-52*	-10	·	·
COc1c(C)cc(C(=O)C2CCCN(Cc3cccc(O)c3)C2)cc1C (stereo not drawn)	4	-60*	-19	7	-8
Cn1cc(C(=O)N2CCCCC2)c2ccccc21	2	-6	1	-30*	-3
CCC1C2CC3C4N(C)c5ccccc5C45CC(C2C5O)N3[C@@H]1O (stereo partly drawn)	3	-70*	-21	-23	1
CCCC(C)C1(CC)C(=O)N=C(S)NC1=O (stereo not drawn)	·	·	0	·	·
CC[C@H]1C2C[C@H]3[C@@H]4N(C)c5ccccc5C45C[C@H](C2[C@H]5O)N3[C@@H]1O (stereo partly drawn)	-2	-55*	-9	-28	-5
CN1CCN(c2ccc([N+](=O)[O-])c(NCc3ccco3)c2)CC1	0	-75*	-9	-31*	-6
COc1ccccc1C1CC2CCC(C1OC(C)=O)N2Cc1ccccc1 (stereo not drawn)	1	-87*	-19	6	-7
O=C(COc1ccccc1)c1cn(Cc2ccccc2)c2ccccc12	30*	?	4	-21	-9
O=C1NC(=O)C(=Cc2ccc(N3CCOCC3)o2)C(=O)N1	8	?	-2	9	-3
Cn1c(O)c(/C=C/C=Nc2ccccc2)c(=O)n(C)c1=S	64*	0	-1	2	5
Oc1cccc[c]1[Hg][Cl]	·	·	-31	·	·
COc1ccccc1N1CCN(Cc2ccccc2Cl)CC1	2	-88*	-21	11	-3
O=[N+]([O-])c1ccc(NCc2ccccc2)c2nonc12	593*	-5	0	-59*	-2
SMILES	D1 agonist	DRD3 antagonist	D3 ag	D1 antag	D1 potentiator
COc1ccc(CNCCc2ccc(Cl)cc2)c(OC)c1OC	20	-5	-14	-70*	0
COc1ccc2[nH]c(C)c(CCNCc3cc(OC)c(OC)c(OC)c3)c2c1	9	3	3	-7	-2
COc1ccc(C)cc1NC(=O)c1cccn(Cc2cccc([N+](=O)[O-])c2)c1=O	0	·	-15	·	5
C=CC(=O)NCNC(=O)C=C	11	-76*	-88	·	5
COc1ccc(Br)cc1C1SCC(=O)Nc2c1c(C)nn2-c1ccccc1C (stereo not drawn)	4	·	0	-11	-1
c1ccc2c(c1)[nH]c1cnccc12	0	2	7	17	-2
CCc1ccc(-n2nc(C)c3c2NC(=O)CSC3c2ccc(OC)cc2OC)cc1 (stereo not drawn)	1	·	-20	0	-5
